S1P3 antagonist: S1P3 receptor antagonists, primary screen, cell-based. Sphingosine 1-phosphate receptor 3 (Homo sapiens), Q99500. CHO S1P3 NFAT-BLA reporter, FRET fluorescence, antagonist mode. inhibition, % at 4.98 µM. 0.27% of 170,000 active. AID 485, 2006;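 active = inhibition above the plate cutoff, the mean inhibition of test wells on that plate plus 3 SD, cut at about 28% in these data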;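 also: cells challenged with S1P at its EC80 of 0.8 µM; blue over green emission ratio from cleaved BLA substrate after 4 h stimulation; 0% = S1P-stimulated wells and 100% = unstimulated DMSO-only wells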
RAM inhibit: inhibitors of the yeast RAM network, primary screen, dse1pr::URA3 reporter, 5-FOA selection; inhibition, % at 50 µM; 1.8% of 190,000 active; S. cerevisiae dse1pr::URA3 reporter, 5-FOA growth OD615, 2 d; analog-sensitive cbk1-as2 kinase mutant strain;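 active = inhibition above a set limit, 3 SD over mean compound inhibition, cut at about 8.4% in these data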;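 also: 0% = DMSO-only wells with no growth and 100% = 10 µM 1-NA-PP1 full growth; inhibition rescues growth on 5-FOA so higher OD means more RAM inhibition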
S1P4 antagonist: S1P4 receptor antagonists, primary screen, cell-based | Sphingosine 1-phosphate receptor 4 (Homo sapiens), O95977 | S1P4-expressing cells, antagonist mode, reporter read-out | inhibition, % at 4.98 µM | 0.26% of 220,000 active | AID 1510, 2009; in the data active = inhibition above about 29%;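 also: 0% = wells stimulated with agonist and 100% = vehicle wells without agonist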
S1P4 ag: S1P4 receptor agonists, primary screen, cell-based; Sphingosine 1-phosphate receptor 4 (Homo sapiens), O95977; S1P4-expressing cell line, agonist reporter assay; activation, % at 4.98 µM; 0.35% of 220,000 active; AID 1509, 2009; in the data active = activation above about 11%;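 also: 0% = DMSO vehicle and 100% = reference agonist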
Cl transport mod: KCC2 cotransporter modulators, thallium flux, primary screen, cell-based, HEK293 KCC2, FluoZin-2 fluorescence, MLSMR. B-score of Tl+ flux slope (higher = more flux/activation; lower = inhibition) at 10 µM. AID 1456, 2008. KCC2 cells, thallium flux FluoZin-2 fluorescence. 2.2% of 190,000 active;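 active = thallium flux slope and its plate-corrected score both differing from the plate sample mean at a set confidence after two filtering rounds, in either direction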;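 also: slope of fluorescence scaled to starting intensity during 10 to 20 s after thallium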
ROMK primary: ROMK potassium channel modulators, primary screen, cell-based, thallium flux, MLSMR library | Tet-inducible ROMK, thallium flux fluorescence; actives lie on both sides | B-score at 10 µM | AID 1918, 2009 | 2% of 130,000 active | ATP-sensitive inward rectifier potassium channel 1 (Homo sapiens), P48048;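 active = signal ratio slope over the read window, or its plate-corrected B-score, at least 3 SD from the plate mean, either direction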;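 also: B-score of the F/F0 ratio slope over 7 to 12 s after thallium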
Target sequence (P48048 whole entry, looked up): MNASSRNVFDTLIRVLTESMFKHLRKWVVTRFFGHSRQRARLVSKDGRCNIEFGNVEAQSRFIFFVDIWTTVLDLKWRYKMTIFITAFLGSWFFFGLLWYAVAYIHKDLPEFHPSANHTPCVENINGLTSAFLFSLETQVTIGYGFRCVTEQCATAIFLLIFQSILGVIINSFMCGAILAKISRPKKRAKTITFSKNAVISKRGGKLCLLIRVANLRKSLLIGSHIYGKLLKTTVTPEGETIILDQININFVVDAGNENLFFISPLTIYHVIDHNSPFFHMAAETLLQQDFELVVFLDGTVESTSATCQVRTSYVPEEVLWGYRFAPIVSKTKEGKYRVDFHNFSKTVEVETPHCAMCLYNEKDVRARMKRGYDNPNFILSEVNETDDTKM
RAM efflux-def: 5-FOA growth of efflux-deficient control yeast, dose response, counter-screen for RAM network inhibitor project, S. cerevisiae, OD615; shares compounds with RAM inhibit; AID 1305, 2008; max inhibition, %; S. cerevisiae efflux-deficient reporter strain, 5-FOA growth OD615, 2 days; 1,200 tested, under 10 active; call rule not given here;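 also: plate controls were vehicle for no effect and reference inhibitor for full effect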
* hit, by the source's call; i = inactive; / = not tested or not shown. This is a sample that favours compounds with a hit; in the whole collection about 5.1% have one here.

SMILES	S1P3 antagonist	RAM inhibit	S1P4 antagonist	S1P4 ag	Cl transport mod	ROMK primary	RAM efflux-def
O=C(Cn1ncc2c1-c1ccccc1OC2)N1CCc2ccccc21	9.9	4.3	-2.7	0.0	-0.457	/	/
O=C(CSc1ccc(Cl)cc1)N1CCN(c2ccc(Cl)cc2[N+](=O)[O-])CC1	/	13.4*	-9.8	0.4	/	/	4.0
Cc1ccc(N2CCN(C(=O)c3cc(C(=O)c4ccccc4C)c[nH]3)CC2)c(C)c1	-27.6	24.3*	6.6	0.8	-0.00772	0.108	2.0
CC(=O)Oc1ccccc1-n1c(C)nc(=O)c(-c2ccccc2)c1C	-1.7	/	-16.9	0.7	-1.55	/	/
COc1ccc(Cl)cc1NC(=S)NCCC(c1ccccc1)c1ccccc1	-6.0	-0.1	-15.5	-1.2	-0.379	/	/
C/C(=N/NC(=O)CNC(=O)c1ccncc1)c1ccco1	-11.6	/	8.8	0.6	0.635	/	/
CCCCNC(=S)N(C)/N=C/c1ccc(OCC(=O)Nc2ccc(OC)cc2)c(OC)c1	-15.2	15.1*	-13.4	0.5	-0.0718	-0.0876	3.5
O=C(NCc1ccc2c(c1)OCO2)c1cc(-c2ccccn2)nc2ccccc12	-0.5	13.7*	-2.4	0.6	-0.575	0.0902	3.3
O=C(Cc1cccs1)N1CCN(c2nc(-c3ccc(Cl)cc3)cs2)CC1	20.4	14.5*	12.0	2.0	0.577	/	1.1
CC(C)OC(=O)C(C)Nc1ccc(F)c(Cl)c1 (centres undefined)	7.3	/	-3.2	1.0	-0.338	/	/
O=C(Nc1cccc(S(=O)(=O)N2CCCCC2)c1)c1ccc(S(=O)(=O)C(F)F)cc1	4.4	4.1	3.0	-2.8	-1.31	-0.495	/
CC(=O)c1cc(C(=O)c2ccccc2)sc1Nc1ccccc1	1.4	11.6*	-28.4	0.6	-1.04	-0.81	3.1
Cc1cccc(-n2cc(CNCCc3nc(C)cc(C)n3)c(-c3cccc(F)c3)n2)c1	-6.3	/	-8.8	1.5	1.25	/	/
O=C(Nc1cccnc1Cl)c1ccc2c(Cl)c3c(nc2c1)CCC3	-10.4	12.2*	-2.6	-0.2	-0.585	0.284	4.0
CCCCOC(=O)c1ccc(NC(=O)c2c(Cl)ccc(Cl)c2OC)cc1	-13.1	17.9*	3.1	-1.5	-1.35	0.0969	3.0
COc1cc(NC(=O)CN2C(=O)NC(c3ccccc3)(c3ccccc3)C2=O)c(C)cc1[N+](=O)[O-]	0.9	5.6	-6.4	-0.7	-1.33	0.143	/
COc1cc(-c2nc(-c3cccc(C(F)(F)F)c3)no2)cc(OC)c1OC	/	11.8*	-0.9	-0.1	1.38	/	1.5
CCCN(CCC)C(=O)c1ccc2c(=O)n(Cc3ccco3)c(=S)[nH]c2c1	2.5	25.2*	-7.1	0.9	-0.0619	0.211	1.1
CC1CCCCN1S(=O)(=O)c1ccc(S(=O)(=O)N(Cc2ccccc2)Cc2ccco2)cc1 (centres undefined)	/	13.9*	-12.1	2.6	-0.345	-2.16	2.6
Cc1ccc(NC(=O)COC(=O)c2ccc3c(c2)OCO3)c(C)c1	-0.1	/	4.7	0.7	0.543	/	/
Cc1ccc(C2(C)NC(=O)N(CCOc3ccccc3)C2=O)cc1 (centres undefined)	/	1.6	0.8	-1.5	-1.7	/	/
O=C(O)C1=C(OCc2ccc(F)c(F)c2)C(=O)NCC1	1.3	0.5	-10.7	0.1	-0.0387	-0.0854	/
CCOC(=O)/C(C#N)=C/c1cn(CCOc2ccc(OC)cc2)c2ccccc12	-12.7	13.2*	-4.6	-1.1	-0.0705	-0.049	4.5
Cc1ccc(-c2cccc(OC(=O)c3ccccc3F)c2)cc1	/	14.5*	0.9	0.8	0.646	/	2.9
O=C(COC(=O)c1cc(S(=O)(=O)NCc2ccccc2)ccc1O)c1cc2ccccc2o1	0.6	/	-10.2	0.8	-1.81	/	/
SMILES	S1P3 antagonist	RAM inhibit	S1P4 antagonist	S1P4 ag	Cl transport mod	ROMK primary	RAM efflux-def
COC(=O)c1nn(-c2ccccc2)c(Cl)c1/C=N/OCc1ccc(Cl)cc1Cl	/	16.8*	-15.1	1.4	0.32	/	4.1
Cc1ccc2sc(NC(=O)c3ccc(N4C(=O)CCC4=O)cc3)nc2c1C	-38.0	16.5*	-6.8	0.9	0.0252	0.0372	1.9
COC(=O)C1=C(C)N(C)C(=O)NC1c1ccccc1 (centres undefined)	10.4	0.4	-35.0	-1.3	/	0.258	/
O=C(NC(Cc1c[nH]c2ccccc12)C(=O)O)c1ccccc1 (centres undefined)	-13.2	-1.3	-13.0	5.3	/	-0.356	/
Cc1ccc(Sc2ncccc2COC(=O)Nc2c(C)cccc2C)cc1	/	1.6	-4.3	-3.7	-2.9	/	/
O=C(NCCSC1CCCCC1)c1ccccc1	3.2	-0.5	-14.0	2.8	0.385	-0.168	/
C=CCn1c(SCC)nc2sc3c(c2c1=O)CCc1ccccc1-3	/	17.8*	2.8	-0.7	0.771	-0.771	2.4
CCCN(CCC)c1nc2ccccc2nc1C(C#N)C(=O)OC(C)COC (centres undefined)	/	12.7*	-5.1	0.8	-0.912	-0.0693	1.8
Cc1ccc(NC(=O)COC(=O)CCC(=O)c2ccc(C(C)(C)C)cc2)c([N+](=O)[O-])c1	2.4	13.7*	-11.6	1.5	-3.82	-0.389	3.9
COc1ccc(NC(=O)c2cnc3sccn3c2=O)cc1	-35.8	1.7	-5.3	0.9	0.00515	/	/
O=C(CCCN1C(=O)/C(=C/c2cccc(Br)c2)SC1=S)Nc1ccccn1	/	3.0	1.7	-1.2	/	/	/
Oc1ccc(CNCC2COc3ccccc3O2)cc1 (centres undefined)	/	2.1	3.3	-1.0	/	/	/
CS(=O)(=O)N(Cc1ccc(C(=O)NCCSCc2ccco2)cc1)c1ccccc1	/	11.7*	8.0	0.6	/	0.305	2.4
O=C(CSc1nc2c(cnn2-c2ccccc2)c(=O)[nH]1)N1N=C(c2cccs2)CC1c1ccc(F)cc1 (centres undefined)	-1.4	12.5*	3.7	2.7	-2.84	0.299	4.9
S=C(NCCC(c1ccccc1)c1ccccc1)Nc1ccccc1Cl	/	15.2*	-10.1	1.3	0.0432	/	2.9
CCc1cccc(C)c1NC(=O)C1CCN(C(=O)c2ccc([N+](=O)[O-])cc2)CC1	-16.9	3.6	0.0	-0.9	0	-0.0781	/
CC(C)c1cccc(C(C)C)c1NC(=O)COC(=O)C1=COCCO1	5.7	1.6	-6.6	1.1	-0.466	0.145	/
